# Screening results: PubChem, National Center for Advancing Translational Sciences (NCATS)
# HCMV antiviral = qHTS Assay for inhibitors of the human cytomegalovirus (HCMV) | AID 1259415, 2018 | HFF cells, HCMV-luciferase reporter, 72 h; active compounds read low | 410,000 tested, 4.5% active | activity change, negative = inhibition, % at 57.5 µM; in the data active = activity change below about -60%; inconclusive = no clear call, values can overlap the other calls; inactive = above about -39%
#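 After 16 h attachment at 37C, HFF cells received test compound and HCMV-luciferase (1 PFU/cell); reporter luminescence read 72 h later, data normalized against buffer-only and known inhibitor Salinomycin.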
# Pf growth 48h = Primary qHTS for delayed death inhibitors of the malarial parasite plastid, 48 hour incubation. 310,000 tested, 5.9% active. Potency, µM (titrated, usually from 28.7 µM), for inactives: at the highest dose activity change, negative = inhibition, most hits filed as inhibitors. P. falciparum luciferase growth in erythrocytes, 48 h; note: potency is the fitted concentration of half-maximal effect
#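 Here the parasites carry a stable luciferase gene and grow inside erythrocytes in Albumax-based RPMI medium with compound for one erythrocytic cycle. Activity is scored as loss of luminescent signal.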
# Pf growth 96h = Primary qHTS for delayed death inhibitors of the malarial parasite plastid, 96 hour incubation; P. falciparum luciferase reporter growth, 96 h; Potency, µM (series often up to 28.7 µM), without a hit: at the highest dose activity change, negative = inhibition, most hits filed as inhibitors; 320,000 tested, 6.9% active; AID 504834, 2011; note: potency is the fitted concentration of half-maximal effect
#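 P. falciparum expressing integrated firefly luciferase, in erythrocytes at 2% hematocrit, 0.05% parasitemia, incubated with compounds 96 h at 37 C, 5% CO2. Growth inhibition read as loss of luminescence; two-generation exposure targets delayed-death apicoplast inhibitors.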
# HCV inh = qHTS Assay for Inhibitors of Hepatitis C Virus (HCV) | Huh7.5.1 HCVcc-Cre infection, luciferase reporter, 44 h | 340,000 tested, 3.4% active | Potency, µM (series often up to 41.8 µM), inactives show at the highest dose activity change, negative = inhibition, usual class: inhibitors; note: potency is the fitted concentration of half-maximal effect
#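 Whole-lifecycle infectious HCVcc-Cre system; cells 1,000/well, compound then virus (~0.5 moi) added 4 h after plating, 44 h culture. Luciferase read 15 sec following 15 min substrate incubation, room temp.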
# Starred values were filed as active, the others as inactive; i = inactive; ? = inconclusive; nt = no result given; [ ] = another dose, or the depositor's remark. The list is not random: actives were taken first. Their share in the collection is about 13%. Unless noted, calls come from the whole dose curve; as a rule, active = well fitted inhibition curve with a large enough effect; inconclusive = small, poorly fitted or top-dose-only effect, or another doubt; inactive = no such curve, though single readings can be large or run the other way. % is set by controls: 0 for no effect and ±100 for the full control effect.
SMILES,HCMV antiviral,Pf growth 48h,Pf growth 96h,HCV inh
O=C(Cc1ccc(Br)cc1)Nc1cccc(-c2cn3c(n2)SCC3)c1,-71.4*,?,?,?
C=CCC1(CC=C)CCCN1C(=O)c1cc(COc2ccc(C)nc2)on1,-75.6*,?,-5.5%,0.794µM*
CCOC(=O)c1oc2cc(O)ccc2c(=O)c1-c1ccccc1OC,-20.3,-6.9%,-2.2%,8.7%
S=C1NC[C@H](c2ccccc2)N1CCCCC1CCCCC1,1.9,11.7µM*,6.57µM*,0.8%
COc1cc(/C=C(\C#N)c2nc3ccccc3[nH]2)ccc1Oc1ccc([N+](=O)[O-])cn1,2.7,5.86µM*,4.15µM*,0.891µM*
Cn1c(C(=O)NCCCN2CCCCCC2)cc2c(=O)n(C)c3ccccc3c21,39.9,3.29µM*,?,-23.7%
O=C(CCCN1CCOCC1)c1ccc2c(c1)OCCO2,82.2,114.5%,69.0%,6.1%
Cc1ccc(Cl)cc1N1CCN(C(=O)c2cn(C)c3ccc(S(=O)(=O)N4CCCCC4)cc3c2=O)CC1,0.5,nt,nt,nt
CCOC(=O)c1ccc(NC(=O)CCCn2nc(C)c3sc4ccccc4c3c2=O)cc1,-3.8,nt,nt,nt
Cc1cc2cc(CN(CCCO)S(=O)(=O)c3cccc4nsnc34)c(=O)[nH]c2cc1C,48.0,9.28µM*,-6.2%,nt
CCOC(=O)c1scc(-c2ccc(C)cc2)c1S(=O)(=O)N1CCN(c2ccccc2)CC1,-20.9,nt,nt,nt
CN(C(=O)NCc1noc2ccccc12)c1cccc(Cl)c1,-10.1,nt,nt,nt
CCOc1ccccc1NC(=O)Nc1cc(C(=O)NCc2ccc(C)cc2)ccc1N1CCCC1,-84.9*,nt,nt,nt
CC(=O)c1ccc2c(c1)N(C)c1ccccc1S2,23.4,22.7%,9.8%,?
Cc1cc(C)n(-c2nc3ccccc3nc2Nc2cccc(C(=O)NCCc3ccccc3)c2)n1,14.0,nt,nt,nt
O=c1cc(-c2ccccc2)c2ccc(O)cc2o1,-13.6,nt,nt,-15.6%
O=C1N/C(=C\c2nc3ccccc3s2)c2ccccc21,nt,109.9%,i,nt
CN1C(=O)C(=Cc2ccccc2OCCOc2ccc([N+](=O)[O-])cc2)C(=O)N(C)C1=O,-20.0,3.8%,11.7µM*,3.3%
Cc1ccc(S(=O)(=O)Nc2cccnc2)cc1,2.7,0.3%,?,-0.8%
CCOC(=O)c1ccccc1NC(=O)CN(c1ccccc1)S(=O)(=O)N(C)C,2.4,3.29µM*,nt,-5.7%
Cn1cccc1C(=O)OCc1ccc(F)cc1,-74.9*,37.1%,24.4%,13.5%
CCCCN1C(=O)C(CC(=O)NCC2CCCCC2)CC(C(=O)N(CC)CC)=C1C (stereo unspecified),6.7,nt,nt,nt
CC(C)(C)N=C(NS(=O)(=O)c1cccs1)c1ccccc1,-29.8,8.8%,6.9%,11.6%
CC1=C(c2ccc(C(C)C)cc2)S(=O)(=O)NC1=NCc1ccccc1Br,-2.2,nt,nt,nt
COC(=O)c1ccc(NC(=O)COc2ccc(C3C(C#N)=C(N)Oc4c3ccc3ccccc43)cc2OC)cc1 (stereo unspecified),17.1,?,?,?
SMILES,HCMV antiviral,Pf growth 48h,Pf growth 96h,HCV inh
COc1ccccc1-n1c(=O)c(C#N)c(-c2ccc([N+](=O)[O-])cc2)c2cc(C(=O)c3ccccc3O)cnc21,-29.9,2.62µM*,1.85µM*,-1.4%
COc1cccc(-n2cc(C(=O)Nc3cccc(C(F)(F)F)c3)c3ccccc3c2=O)c1,-39.0,nt,nt,nt
CC1CN(c2nc(-c3ccc(Br)cc3)nnc2-c2ccccc2)CC(C)N1 (stereo unspecified),49.6,?,8.28µM*,?
CSc1ccccc1OCc1cc(C(=O)N2CCN(c3ccccc3)CC2C)no1 (stereo unspecified),70.2,?,-16.2%,?
Cc1cccc(-n2c3nc(=O)[nH]c(=O)c-3cc3ccc(Cl)cc32)c1C,-24.2,nt,nt,nt
Cc1ccc2nc(SCCC#N)nc(C)c2c1,-35.8,22.6%,nt,10µM*
Cc1ccc(N=C2NC(=O)/C(=C/c3cn(C)c4ccccc34)S2)cc1C,?,?,4.65µM*,12.6µM*
CC(C)C[C@H]1CNC(=O)C(=O)N1C[C@@H]1CCCN1C[C@H](Cc1ccccc1)N1C[C@H](CC(C)C)N(CC2CCCCC2)C(=O)C1=O,2.8,nt,nt,nt
Cc1ccc(CNc2nc(-c3ccco3)nn2S(C)(=O)=O)cc1,111.3,nt,nt,nt
COc1cccc(C(=O)Nc2nc3ccccc3s2)c1,48.9,323.4%,14.7µM*,-5.6%
Cc1ccccc1-c1nc(NCC2CC2)nc2ccsc12,-4.8,nt,nt,nt
C[C@H]1CCCC(=O)CCC/C=C/c2cc(O)cc(O)c2C(=O)O1,-99.2*,nt,13.1µM*,7.5%
Cc1ccc(C2(CC(=O)O)CCOC(C)(C)C2)cc1 (stereo unspecified),3.9,-12.8%,9.28µM*,-1.1%
COc1cc2ncc3c(-c4ccccc4)nn(-c4ccc(C)cc4)c3c2cc1OC,15.1,nt,nt,nt
CCc1cc(CNC(=O)C2CCC(=O)N(CCc3cccc(F)c3)C2)on1 (stereo unspecified),5.7,2.7%,13.1µM*,38.1%
CC1CCN(CC(=O)c2ccc3c(c2)OCCO3)CC1,-60.6*,297.8%,284.5%,2.8%
CC(C)C[C@@H](CN=[N+]=[N-])N1CCN(C)CCC1=O,-62.5*,9.1%,14.7µM*,7.3%
CC(C)Cc1nn2c(=O)cc(COC(=O)c3ccc(NC(=O)CCc4ccccc4)cc3)nc2s1,-19.6,nt,nt,nt
CC(=O)OCCCN(C)CC/C=C1/c2ccccc2CSc2ccccc21,0.0,nt,nt,?
Cc1ccc(NC2=CC(c3ccccc3F)N(c3ccc(C)cc3)C2=O)cc1 (stereo unspecified),22.0,nt,nt,nt
COc1cccc(CNC(=O)CCn2cccn2)c1,13.9,nt,nt,nt
CCCCCN1C(=O)c2ccccc2[C@@]2(C(=O)OCC)Cc3cc(OC)ccc3[C@@H]12,-109.4*,nt,nt,nt
Oc1ccccc1-c1nc2cnccn2c1Nc1ccc(Cl)cc1,-39.9,nt,nt,nt
O=C(Nc1ccc(S(=O)(=O)N2CCCCC2)cc1)C1CCCN(C(=O)c2ccc(Cl)cc2)C1 (stereo unspecified),-64.7*,?,11.7µM*,-23.4%
Cc1nnc(N2CCC(C(=O)NCCC(C)C)CC2)c2nn(-c3ccc(Cl)cc3)c(C)c12,-14.5,nt,nt,nt
Cc1nc2ccccc2nc(C)c1=NO,59.7,30.0%,50.7%,13.1%
CC(OC(=O)c1ccc(Cl)c(S(=O)(=O)N2CCOCC2)c1)C(=O)NC1CCCCC1C (stereo unspecified),-8.2,-8.5%,?,4.6%
